About 83,000 compounds went through this panel and 20% of them were active in at least one assay; those are over-represented in the sample as a whole.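 Interpretation: 100, growth as untreated; towards 0, rising growth inhibition; 0, no net growth; 0 to -100, cell death. Compounds scoring below 10 were considered active.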 The source made the active and inactive calls.
Tests used:
Assay in all cases: NCI-60 one-dose screen, 48 h (100 = growth as untreated, 0 = no growth, -100 = all killed)
HCT-15 colon = conditions: 10 µM unless noted
HT29 colon = conditions: 10 µM unless noted
SNB-75 CNS = conditions: 10 µM unless noted
SNB-19 CNS = conditions: 10 µM unless noted
U251 CNS = conditions: 10 µM unless noted
PC-3 prostate = conditions: 10 µM unless noted
SK-MEL-5 melanoma = conditions: 10 µM unless noted
UACC-62 melanoma = conditions: 10 µM unless noted
LOX IMVI melanoma = conditions: 10 µM unless noted
SK-MEL-28 melanoma = conditions: 10 µM unless noted
SK-MEL-2 melanoma = conditions: 10 µM unless noted
EKVX NSCLC = conditions: 10 µM unless noted
SN12C renal = conditions: 10 µM unless noted
UO-31 renal = conditions: 10 µM unless noted
A498 renal = conditions: 10 µM unless noted
CCRF-CEM leukemia = conditions: 10 µM unless noted
MOLT-4 leukemia = conditions: 10 µM unless noted
CAKI-1 renal = conditions: 10 µM
TK-10 renal = conditions: 10 µM unless noted
ACHN renal = conditions: 10 µM unless noted

Measured: growth

COC(=O)c1ccc2c(c1)Oc1ccc(Cl)cc1-c1cc(C)nn1-2
inactive: HCT-15 colon 91.6% | HT29 colon 74.3% | SNB-75 CNS 63.3% | SNB-19 CNS 68.8% | U251 CNS 19.1% | PC-3 prostate 76% | SK-MEL-5 melanoma 86% | UACC-62 melanoma 84.7% | LOX IMVI melanoma 57.9% | SK-MEL-28 melanoma 106% | SK-MEL-2 melanoma 100% | EKVX NSCLC 66.9% | SN12C renal 51.8% | UO-31 renal 82.2% | A498 renal 62.7% | CCRF-CEM leukemia 78.8% | MOLT-4 leukemia 99.9%

O=C(Nc1ccc(-n2ccc3c(NC(=O)c4ccccc4)nccc32)cc1)Nc1cccc(C(F)(F)F)c1
inactive: HCT-15 colon 19.7% | SNB-75 CNS 74.3% | SNB-19 CNS 65.8% | U251 CNS 32.3% | PC-3 prostate 13.6% | SK-MEL-5 melanoma 53.6% | UACC-62 melanoma 78.6% | LOX IMVI melanoma 26.6% | SK-MEL-28 melanoma 60.3% | SK-MEL-2 melanoma 71.9% | EKVX NSCLC 65.5% | SN12C renal 79.2% | UO-31 renal 78% | CAKI-1 renal 68.6% | A498 renal 80.7% | MOLT-4 leukemia 35.9%
active: HT29 colon -0.934%

NC(CSC(c1ccccc1)(c1ccccc1)c1ccc(F)cc1)C(=O)O (stereo not drawn)
inactive: HCT-15 colon 35.3% | SNB-19 CNS 35.3% | U251 CNS 31.5% | PC-3 prostate 15.8% | SK-MEL-5 melanoma 15.2% | LOX IMVI melanoma 46.4% | SK-MEL-28 melanoma 58.8% | SN12C renal 39% | UO-31 renal 25.3% | TK-10 renal 64.8% | ACHN renal 56.8% | A498 renal 58.2%
active: HT29 colon 4.36% | SNB-75 CNS -0.679% | SK-MEL-2 melanoma -30.6% | EKVX NSCLC 7.52% | MOLT-4 leukemia 9.44%

O=C(Cn1c2ccccc2c2ccncc21)N/N=C/c1c[nH]c2ccccc12
active: SK-MEL-5 melanoma 4.85%
inactive: HCT-15 colon 93.4% | HT29 colon 44.2% | SNB-75 CNS 31% | SNB-19 CNS 53.4% | U251 CNS 19.7% | PC-3 prostate 78.8% | LOX IMVI melanoma 33.3% | SK-MEL-28 melanoma 56.5% | SK-MEL-2 melanoma 95.3% | EKVX NSCLC 91.2% | SN12C renal 38.8% | UO-31 renal 103% | TK-10 renal 113% | ACHN renal 77.7% | A498 renal 104% | CCRF-CEM leukemia 43.8% | MOLT-4 leukemia 53.4%

CCOC(=O)CSc1nnc(-c2cc3c([nH]c4ccccc43)c(-c3cccc(O)c3)n2)n1-c1ccc(C)cc1
inactive: HCT-15 colon 42.7% | HT29 colon 43% | SNB-75 CNS 63.3% | SNB-19 CNS 97.3% | U251 CNS 54.9% | PC-3 prostate 15.1% | SK-MEL-5 melanoma 94.1% | LOX IMVI melanoma 32.6% | SK-MEL-28 melanoma 79.9% | SK-MEL-2 melanoma 37.7% | EKVX NSCLC 78.8% | SN12C renal 58.1% | UO-31 renal 72.6% | ACHN renal 50.4% | CAKI-1 renal 92.1% | A498 renal 96.8% | CCRF-CEM leukemia 46.4% | MOLT-4 leukemia 17.4%

CCCCN(CCCC)c1ccc(C(=N)c2ccc(N(C)C)cc2)cc1
active: HCT-15 colon -58.7% | HT29 colon -50.8% | SNB-75 CNS -46.6% | SNB-19 CNS 6.19% | U251 CNS -17% | PC-3 prostate -14.7% | SK-MEL-5 melanoma -99.8% | UACC-62 melanoma -71.9% | LOX IMVI melanoma -95.9% | SK-MEL-28 melanoma -70.1% | SK-MEL-2 melanoma -69.6% | EKVX NSCLC -11.9% | SN12C renal -30% | TK-10 renal -5.56% | ACHN renal -2.72% | CAKI-1 renal -28.9% | A498 renal 9.81% | CCRF-CEM leukemia 1.04% | MOLT-4 leukemia 1.79%

Cc1cc(C)c(O)c(C(=O)CC(Br)C(=O)O)c1 (stereo not drawn)
inactive: HCT-15 colon 103% | HT29 colon 99.1% | SNB-75 CNS 102% | SNB-19 CNS 108% | U251 CNS 100% | PC-3 prostate 89.7% | SK-MEL-5 melanoma 101% | LOX IMVI melanoma 93.1% | SK-MEL-28 melanoma 101% | SK-MEL-2 melanoma 89.5% | EKVX NSCLC 99.4% | SN12C renal 110% | UO-31 renal 77.7% | TK-10 renal 107% | A498 renal 117% | CCRF-CEM leukemia 65.2% | MOLT-4 leukemia 88.5%

Cc1c(NC(=O)c2sc3nc4c(cc3c2N)CN(Cc2ccccc2)CC4)cccc1C(F)(F)F
inactive: HCT-15 colon 29.3% | HT29 colon 12.2% | SNB-75 CNS 45.8% | SNB-19 CNS 50.5% | U251 CNS 38.2% | PC-3 prostate 56% | SK-MEL-5 melanoma 41.9% | LOX IMVI melanoma 42.3% | SK-MEL-28 melanoma 74% | SK-MEL-2 melanoma 49.5% | EKVX NSCLC 62.1% | SN12C renal 55.2% | UO-31 renal 65.6% | TK-10 renal 96% | A498 renal 52% | CCRF-CEM leukemia 15.6% | MOLT-4 leukemia 25.9%

S=c1n(CNc2ccc(Cl)nn2)nc(-c2cc(Cl)cc(Cl)c2Cl)n1/N=C/c1ccc(Cl)cc1
inactive: HCT-15 colon 117% | HT29 colon 118% | SNB-75 CNS 98.5% | SNB-19 CNS 102% | U251 CNS 86.9% | PC-3 prostate 82.6% | SK-MEL-5 melanoma 90.9% | LOX IMVI melanoma 94.5% | SK-MEL-28 melanoma 105% | SK-MEL-2 melanoma 84.1% | EKVX NSCLC 91.3% | SN12C renal 103% | UO-31 renal 80.8% | TK-10 renal 113% | ACHN renal 107% | A498 renal 121% | MOLT-4 leukemia 60.5%
active: CCRF-CEM leukemia -32.8%

— PubChem BioAssay (NCI)
